These sequences were tested on RARg:RXRa (NR concentration 270 nM, RXRa partner concentration 90 nM) (assay: PBM binding z-score (relative to random genomic background probes); higher = stronger binding; sequences stand for … in GC…GCGATTGACAGCGTAGAATGAAGG).
Outline: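 Ligand-free nuclear receptor dimers were bound for 1 h to custom Agilent 4×180K protein-binding microarrays. Detection used antibodies against each partner (one per run). Binding z-scores rest on regression-normalized fluorescence, with random background probes as the reference.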

Row | Sequence | PBM binding z-score
1 | CGTCCTAGGTCAAAGGTCAGTGAAGAGATGACGG | 7.97
2 | TCTATTAGTCGAAGGGCAACCGACGAGTCCGTTT | 0.394
3 | TGAATGAGGTTAAAGATCGGGGAACGTGGCGTCG | 2.41
4 | CGTCAAAGTTGAAGGTAACGTAACAGAAAGCAGC | 0.945
5 | TCAAGCAGGCCAGAGGGTCACTCAAGAGGTACGG | 2.61
6 | GCTAGTTGGTCAGTAAAAGGTCACACCCCGGTCG | 5.17
7 | ATCGAAAGGTCGGCGAGGTGAGTATACACCGTTT | 3.69
8 | TCTAGCAGGCCCGAGGGTCACTCAAGAGGTACGG | 2.27
9 | ACTATTAGCTGAGACGAGGGCAACCGATAGGTTG | 0.452
10 | TAGCCTAGGTCGTGCGGGCCAGTATAGTGTCGGC | 0.705
11 | TCTTGTAGACCAATAGAGGTTAAGAAAGTGCGCT | 0.922
12 | TCCAGTAGGTTAGGGGCATTCAGAATGGCGTCGA | 0.561
13 | ATACCAAGGTGATCTTGAGGTCGTTGATACTAAC | 2.62
14 | ACTATTAGTTGAGACGTGGGCAACCGATAGGTTG | -0.179
15 | CCTACTGGGCCAAAAAGGTCATTGAGGCCGATAA | 4.72
16 | CGTCCAAGGTCATAGGAGGTCAGCGAAGACAGAT | 7.17
17 | GCATATAGGTAATGCAAGGTGAAAGTCCGATTGT | 0.513
18 | TCTAGCAGGCCAGAGGGTCATTCAAGAGGTACGG | 2.78
19 | AGAATGAGGTTACCAAAGATCAGCGAAACGCTTG | 2.03
20 | TCTATTAGTTGATTAGGGCAGCCGAAACAGCGGA | 0.585
21 | ACTATTAGTTGAGAAGAGGGCAACCGATAGGTTG | 0.92
22 | ACTAGCAGGCCAAGTTTGGGTCACTTAAACAAAG | 2.2

Reference: the supplement of paper PMC6555819
